Data taken from PubChem BioAssay (NCATS).
Results filed as inconclusive are left out. Activity calls are given as the source filed them. The call rests on the fitted dose curve; in most records, active means well fitted curve in the direction sought with a large enough effect; inconclusive means small, poorly fitted or top-dose-only effect, or another doubt; inactive means no such curve, though single readings can be large; an effect the other way counts as inactive or inconclusive.

Assays:
[1] = qHTS assay for measurement of the activity of small molecule inhibitors on Zika virus induced Caspase-3 activity in human iPSC derived neural progenitor cells (hNPCs) (AID 1224857); further: nearly all actives have a fitted effect of over 65% in size
Outline: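 Pretreat hNPCs with compound 1 h; infect ZIKV 2 FFU/cell; 6 h 37 C, 5% CO2; Caspase-Glo 3/7, 30 min RT; luminescence; normalize to no-virus and virus-only wells.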

[2] = qHTS assay for measurement of the activity of small molecule inhibitors on Zika virus induced Caspase-3 activity in human astrocytoma cells (AID 1224859)
Outline: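 Human SNB-19 astrocytoma cells in RPMI 1640 with 10% FBS receive compound one hour ahead of Zika virus at 2 FFU/cell. After 6 h infection, caspase-3/7 activity is detected by Caspase-Glo luminescence.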

[3] = qHTS assay to identify small molecule inhibitors of chordoma cells - UCH-1 (AID 1259355); further: nearly all actives have a fitted effect of over 55% in size
Outline: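 Seed 800 cells per well; incubate overnight at 37 C, 5% CO2. Add test compounds (15 concentrations), then the auranofin–topoisomerase-agent combination. Incubate 48hr, add CellTiter-Glo, wait 30min, read luminescence.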

[4] = qHTS assay to identify small molecule inhibitors of chordoma cells - UCH-2 (AID 1259356); further: series mostly up to about 46 µM
[5] = NS1 protein of Zika virus - qHTS assay to identify small molecule inhibitors in human HEK 293 cells (AID 1347053); further: series mostly up to about 46 µM; nearly all actives have a fitted effect of over 55% in size
Outline: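 Following 20 h seeding, HEK 293 cells took compound, then 1 h later ZIKV MR766 (MOI = 0.5). Incubation ran 24 h at 37 C before TR-FRET detection of NS1; a drop in signal indicates inhibition.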

[6] = qHTS of pediatric cancer cell lines to identify multiple opportunities for drug repurposing: Primary screen for TC32 cells (AID 1347089); further: nearly all actives have a fitted effect of over 60% in size
Outline: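 TC32 cells, 500-1,000/well in growth medium, compound-treated 48 h at 37 °C; viability from CellTiter-Glo luminescence. Primary screen: MIPE 11-point (0.78 nM–46 µM final), NPC 8-point (0.59 nM–46 µM final); confirmatory at 11-point dilutions.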

[7] = qHTS of pediatric cancer cell lines to identify multiple opportunities for drug repurposing: Primary screen for DAOY cells (AID 1347090); further: series mostly up to about 46 µM; nearly all actives have a fitted effect of over 55% in size
Outline: (§1)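 Cell viability, CellTiter-Glo luminescence; 500-1,000 cells/well, 8- or 11-point titration, 48 h compound exposure at 37 degrees C, 5% CO2. Controls: DMSO neutral, bortezomib 2.3 µM final as positive.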

[8] = qHTS of pediatric cancer cell lines to identify multiple opportunities for drug repurposing: Primary screen for SJ-GBM2 cells (AID 1347091)
Outline: as §1

[9] = qHTS of pediatric cancer cell lines to identify multiple opportunities for drug repurposing: Primary screen for A673 cells (AID 1347092); further: nearly all actives have a fitted effect of over 45% in size
Outline: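 A673 cells (500-1,000 cells/well) were treated 48 hours at 37 degrees C with compounds at 11-point (0.78 nM to 46 µM) or 8-point (0.59 nM to 46 µM) dilutions. Viability read by CellTiter-Glo luminescence; concentration-response curves fitted.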

[10] = qHTS of pediatric cancer cell lines to identify multiple opportunities for drug repurposing: Primary screen for SK-N-MC cells (AID 1347093); further: series mostly up to about 46 µM
Outline: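 Metabolically active cells were quantified by ATP-dependent luminescence (CellTiter-Glo, 15 min at room temperature) following 48 h treatment. Cells had been plated at 500-1,000 per well and settled for 5 h beforehand.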

[11] = qHTS of pediatric cancer cell lines to identify multiple opportunities for drug repurposing: Primary screen for BT-37 cells (AID 1347094); further: series mostly up to about 57 µM
Outline: (§2)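 Readout: CellTiter-Glo luminescence, 48 h treatment. Controls DMSO (neutral) and bortezomib 2.3 µM final (positive). Potency and efficacy taken from primary-screen concentration-response curves.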

[12] = qHTS of pediatric cancer cell lines to identify multiple opportunities for drug repurposing: Primary screen for NB-EBc1 cells (AID 1347095)
Outline: as §2

[13] = qHTS of pediatric cancer cell lines to identify multiple opportunities for drug repurposing: Primary screen for U-2 OS cells (AID 1347096); further: nearly all actives have a fitted effect of over 50% in size
Outline: (§3)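 Cells (500-1,000/well) rested 5 h, then received compounds for 48 h; metabolically active cells were measured by CellTiter-Glo luminescence. Final concentrations spanned up to 46 µM (MIPE, 11-point) or 0.59 nM-46 µM (NPC, 8-point) in primary screens, 11-point in follow-ups.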

[14] = qHTS of pediatric cancer cell lines to identify multiple opportunities for drug repurposing: Primary screen for Saos-2 cells (AID 1347097); further: nearly all actives have a fitted effect of over 40% in size
Outline: as §2

[15] = qHTS of pediatric cancer cell lines to identify multiple opportunities for drug repurposing: Primary screen for SK-N-SH cells (AID 1347098); further: nearly all actives have a fitted effect of over 65% in size
Outline: as §3

[16] = P-glycoprotein substrates identified in KB-8-5-11 adenocarcinoma cell line, qHTS therapeutic library screen (AID 1346987); settings: outcome: dose series up to 44.5 µM; further: series mostly up to about 44 µM; nearly all actives have a fitted effect of over 65% in size
Outline: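 Steps: plate 500 KB-8-5-11 cells/well in DMEM + 10% FCS (colchicine removed); pin compounds in dose-response; incubate 72 h, 37 degree C, 5% CO2; add CellTiter-Glo, 5 min; read luminescence.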

Measured: Potency

COc1ccc(-c2cc(=O)c3c(O)cc(O[C@@H]4O[C@H](CO[C@@H]5O[C@@H](C)[C@H](O)[C@@H](O)[C@H]5O)[C@@H](O)[C@H](O)[C@H]4O)cc3o2)cc1O
not listed: [16]
inactive: all other assays above

Cc1[nH]c(C)c(Cl)c(=O)c1Cl
not listed: [16]
inactive: all other assays above

CCN1CC(CCN2CCOCC2)C(c2ccccc2)(c2ccccc2)C1=O (configuration not stated)
not listed: [10] | [12] | [16]
inactive: all other assays above

OC[C@@H](O)[C@@H](O)[C@H](O)[C@H](O)CO
not listed: [10] | [14] | [15] | [16]
inactive: all other assays above

CC(=O)NS(=O)(=O)c1ccc(N)cc1
not listed: [6] | [12] | [16]
inactive: all other assays above

CC(=O)Oc1cccc(C)c1
not listed: [16]
inactive: all other assays above

COc1ccc2cc(CCC(C)=O)ccc2c1
not listed: [16]
inactive: all other assays above

COc1ccccc1OCC(O)CO (configuration not stated)
not listed: [12] | [16]
inactive: all other assays above

FC(F)(F)C(Cl)Br (configuration not stated)
not listed: [14] | [16]
inactive: all other assays above

CCC(C)(CN(C)C)OC(=O)c1ccccc1 (configuration not stated)
not listed: [12] | [14] | [16]
inactive: all other assays above

O=C1c2ccccc2C(=O)C1c1ccc(Br)cc1
not listed: [16]
inactive: all other assays above

CCOc1ccccc1O[C@H](c1ccccc1)[C@H]1CNCCO1
not listed: [15] | [16]
inactive: all other assays above

Cc1cc(O)cc(C)c1Cl
not listed: [16]
inactive: all other assays above

CC(C)CCOC(=O)c1ccc(N(C)C)cc1
not listed: [6] | [16]
inactive: all other assays above

CC(=O)N(CC(O)CN(C(C)=O)c1c(I)c(C(=O)NCC(O)CO)c(I)c(C(=O)NCC(O)CO)c1I)c1c(I)c(C(=O)NCC(O)CO)c(I)c(C(=O)NCC(O)CO)c1I (configuration not stated)
not listed: [4]
inactive: all other assays above

Cc1ncc(CO)c(CN)c1O
not listed: [4]
inactive: all other assays above

C=CCSCC1Nc2cc(Cl)c(S(N)(=O)=O)cc2S(=O)(=O)N1 (configuration not stated)
not listed: [4]
inactive: all other assays above
